Source: PubChem
GPR151 ag – activators of human GPR151 | Q8TDV0 | PathHunter beta-arrestin GPR151 cells, luminescence | AID 1508602 | activation, % at 11.2 µM | 650,000 tested, 1% active; in the data active = activation above about 4.9%;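 also: 0% = median of compound wells and 100% = cells with positive control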
TEAD-YAP inh – TEAD-YAP interaction inhibition; HEK-TIYL cells, TEAD-Gal4/YAP UAS-luciferase luminescence; inhibition, % at 9.12 µM; 640,000 tested, 1.4% active; AID 1259422; in the data active = inhibition above about 32%;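 also: 0% = median of test compound wells and 100% = reference inhibitor wells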
FBW7 act – human FBW7 E3 ligase activation, primary screen; normalized activity (activation), % at 26.1 µM; AlphaScreen FBW7–phospho-cyclin E peptide binding, activator screen; 650,000 tested, 0.13% active; AID 1259310; Q969H0; in the data active = normalized activity above about 1.9%;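 also: purified mutant Fbw7 with reduced substrate affinity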
MITF primary – human MITF inhibition, primary screen. AlphaScreen MITF homodimerization, bead proximity signal. inhibition, % at 2.6 µM. 650,000 tested, 0.91% active; in the data active = inhibition above about 50%;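 also: 0% = vehicle wells with protein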
Target sequence (O75030 whole entry, looked up): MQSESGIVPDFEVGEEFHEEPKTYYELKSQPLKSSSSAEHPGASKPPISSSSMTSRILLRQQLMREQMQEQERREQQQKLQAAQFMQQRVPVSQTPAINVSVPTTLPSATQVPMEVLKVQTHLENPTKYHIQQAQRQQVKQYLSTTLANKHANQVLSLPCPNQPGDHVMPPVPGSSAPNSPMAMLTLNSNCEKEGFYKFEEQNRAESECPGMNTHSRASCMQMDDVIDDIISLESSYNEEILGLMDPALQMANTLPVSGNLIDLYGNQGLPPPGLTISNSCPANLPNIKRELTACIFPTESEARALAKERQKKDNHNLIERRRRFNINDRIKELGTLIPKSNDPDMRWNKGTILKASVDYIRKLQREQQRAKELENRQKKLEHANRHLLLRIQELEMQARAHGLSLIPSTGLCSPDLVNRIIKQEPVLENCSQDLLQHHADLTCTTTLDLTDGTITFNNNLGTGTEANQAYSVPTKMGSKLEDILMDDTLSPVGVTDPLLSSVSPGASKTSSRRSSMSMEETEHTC
MITF inh conf – confirmation of human MITF inhibitors; AlphaScreen MITF homodimerization, biotin/His-MITF beads; shares compounds with MITF primary; inhibition, % at 2.6 µM; AID 1259372; 4,700 tested, 16% active;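 active = inhibition above a cutoff derived from the DMSO control wells, cut at about 28% in these data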;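 also: 0% = MITF dimer wells with DMSO only; inhibitors lower the bead chemiluminescence by keeping MITF from dimerizing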
AS interf ctr – optically interferes with AlphaScreen signal. inhibition, % at 2.6 µM. 4,700 tested, 7.6% active. LysRS AlphaScreen counterscreen, signal interference, triplicate. shares compounds with MITF primary;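 active = inhibition above a cutoff derived from the DMSO control wells, cut at about 30% in these data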
An asterisk follows results filed as active. Most compounds without a hit are left out; they make up all but 3.4% or so of the library.

How did O=C(Nc1ncc([N+](=O)[O-])s1)c1cccnc1 do in these assays?
GPR151 ag: -11; TEAD-YAP inh: -24; FBW7 act: 0; MITF primary: 3

What do the screens show for `c1ccc(-c2nc3c4cnn(-c5ccccc5)c4ncn3n2)cc1`?
GPR151 ag: -1; TEAD-YAP inh: -13; FBW7 act: 0; MITF primary: 10

Results for CC1=C(C(=O)N2CCOCC2)C(c2ccc(C)cc2)NC(=S)N1 (centres undefined) ?
GPR151 ag: -1; TEAD-YAP inh: -8; FBW7 act: 0; MITF primary: 70*; MITF inh conf: 9; AS interf ctr: 16

How did COc1ccc(/C=N/NC(=O)C(=O)Nc2ccc(C)cc2)cc1 do in these assays?
GPR151 ag: -1; TEAD-YAP inh: 9; FBW7 act: 0; MITF primary: -9

How did COc1cc(OC)c(OC)cc1CN1CCN(S(=O)(=O)c2ccccc2[N+](=O)[O-])CC1 do in these assays?
GPR151 ag: 1; TEAD-YAP inh: -6; FBW7 act: 0; MITF primary: 26

What do the screens show for `c1ccc(CCCN2CCN(Cc3ccncc3)CC2)cc1`?
GPR151 ag: 0; TEAD-YAP inh: 6; FBW7 act: 0; MITF primary: 69*; MITF inh conf: -9; AS interf ctr: -7

What do the screens show for `CCOc1ccccc1NC(=O)c1ccc(F)c(S(=O)(=O)N2CCCc3ccccc32)c1`?
GPR151 ag: 0; TEAD-YAP inh: 8; FBW7 act: 0; MITF primary: 12

What do the screens show for `COc1ccc(CN2CCN(Cc3ccccc3[N+](=O)[O-])CC2)cc1OC`?
GPR151 ag: 0; TEAD-YAP inh: -5; FBW7 act: 0; MITF primary: 67*; MITF inh conf: -3; AS interf ctr: -6

What do the screens show for `CCc1ccccc1NC(=O)c1ccc(SCc2ccc(OC)cc2)c([N+](=O)[O-])c1`?
GPR151 ag: -1; TEAD-YAP inh: 1; FBW7 act: 0; MITF primary: -5

Results for CCN(CC)CCN(C)Cc1ccc(SC)cc1 ?
GPR151 ag: 0; TEAD-YAP inh: -1; FBW7 act: 0; MITF primary: 37

Results for CCOCC(=O)Nc1ccc(-c2cn3nc(OC)ccc3n2)cc1 ?
GPR151 ag: -3; TEAD-YAP inh: 4; FBW7 act: 0; MITF primary: 9

How did COc1ccc(OC)c(CN2CCN(Cc3cccnc3)CC2)c1 do in these assays?
GPR151 ag: -1; TEAD-YAP inh: 11; FBW7 act: 0; MITF primary: 82*; MITF inh conf: -11; AS interf ctr: 0

What do the screens show for `COc1cccc(C2C(C(=O)OC(C)C)=C(C)NC3=C2C(=O)CC(C)(C)C3)c1OC` (centres undefined)?
GPR151 ag: 0; TEAD-YAP inh: 5; FBW7 act: 1; MITF primary: 64*; MITF inh conf: 11; AS interf ctr: 17

What do the screens show for `COc1ccc(OC)c(CN2CCN(Cc3cc(OC)c(OC)cc3[N+](=O)[O-])CC2)c1`?
GPR151 ag: 0; TEAD-YAP inh: 4; FBW7 act: 0; MITF primary: 72*; MITF inh conf: 11; AS interf ctr: 18

Results for Cc1cc(F)ccc1S(=O)(=O)NCC1(c2ccc(F)cc2)CC1 ?
GPR151 ag: 1; TEAD-YAP inh: -6; FBW7 act: 0; MITF primary: 4

Results for COc1ccc(CCNc2ncnc3c2cnn3C)cc1OC ?
GPR151 ag: 0; TEAD-YAP inh: 14; FBW7 act: 0; MITF primary: -3

How did Cc1cc(NC(=O)CN2CCC(Cn3c(C)nc4ccccc43)CC2)no1 do in these assays?
GPR151 ag: -1; TEAD-YAP inh: 39*; FBW7 act: 0; MITF primary: 79*; MITF inh conf: 11; AS interf ctr: 14

How did CCOc1ccc(NC(=O)CSC2=C(C#N)C(c3ccco3)C(C(=O)Nc3ccccc3C)=C(C)N2)cc1 (centres undefined) do in these assays?
GPR151 ag: 1; TEAD-YAP inh: 7; FBW7 act: 0; MITF primary: 63*; MITF inh conf: 0; AS interf ctr: 3

What do the screens show for `COc1ccc(CN2CCN(Cc3ccc(OC)cc3OC)CC2)c(OC)c1`?
GPR151 ag: -1; TEAD-YAP inh: -2; FBW7 act: 0; MITF primary: 72*; MITF inh conf: 0; AS interf ctr: 15

What do the screens show for `COc1ccc(CN2CCC(C(=O)N3CCc4ccccc4C3)CC2)c(OC)c1`?
GPR151 ag: 0; TEAD-YAP inh: 8; FBW7 act: 0; MITF primary: 53*; MITF inh conf: 3; AS interf ctr: 11

How did COc1ccc(NC(=S)NCC(C)C)c(OC)c1 do in these assays?
GPR151 ag: 0; TEAD-YAP inh: 7; FBW7 act: 0; MITF primary: 65*; MITF inh conf: 12; AS interf ctr: 14

Results for CC[n+]1c(C)sc2ccc(C)cc21 ?
GPR151 ag: 1; TEAD-YAP inh: 15; FBW7 act: 0; MITF primary: 1

What do the screens show for `CCOC(=O)CCC(=O)Nc1cccc2c(NC(=O)CCC(=O)OCC)cccc12`?
GPR151 ag: 2; TEAD-YAP inh: -10; FBW7 act: 0; MITF primary: -27

What do the screens show for `O=C(O)c1cccc(NC(=O)C2CC(=O)N(c3ccc(Br)cc3)C2)c1` (centres undefined)?
GPR151 ag: -1; TEAD-YAP inh: 5; FBW7 act: 0; MITF primary: 16

How did CCOC(=O)/C=C(/C)Nc1ccc(OCC)cc1 do in these assays?
GPR151 ag: 1; TEAD-YAP inh: 13; FBW7 act: 0; MITF primary: -2

How did COc1ccc(OC)c(CN2CCN(Cc3cc(OC)ccc3OC)CC2)c1 do in these assays?
GPR151 ag: 3; TEAD-YAP inh: -2; FBW7 act: 0; MITF primary: 57*; MITF inh conf: -4; AS interf ctr: -3

Results for CC1CCN(C(C)C(=O)NCc2ccco2)CC1 (centres undefined) ?
GPR151 ag: 1; TEAD-YAP inh: -5; FBW7 act: 0; MITF primary: 80*; MITF inh conf: 18; AS interf ctr: 23

What do the screens show for `Cc1cc(C)c(N2C(=O)c3nccnc3C2=O)c(C)c1`?
GPR151 ag: 2; TEAD-YAP inh: 7; FBW7 act: 0; MITF primary: 1

How did c1ccc(C2CCC(N3CCN(Cc4ccco4)CC3)CC2)cc1 (centres undefined) do in these assays?
GPR151 ag: 0; TEAD-YAP inh: -9; FBW7 act: 0; MITF primary: 67*; MITF inh conf: 4; AS interf ctr: 6

Results for COc1ccc(N2CCN(c3ncnc4sc(C(=O)N5CCN(c6cccc(Cl)c6)CC5)c(C)c34)CC2)cc1 ?
GPR151 ag: 0; TEAD-YAP inh: -16; FBW7 act: 0; MITF primary: 3
